Source: PubChem BioAssay
12-LOX inh = Primary qHTS assay for inhibitors of human arachidonate 12S-lipoxygenase (ALOX12): Round 2. purified 12hLO, xylenol orange hydroperoxide absorbance. Potency, µM (top dose mostly 108 µM), inactives show at the highest dose activity change, negative = inhibition, most hits filed as inhibitors. 580,000 tested, 1.1% active; further: on the % scale 0 is the no-effect control and ±100 the full control effect
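Purified human 12hLO (150 nM final) in 25 mM Hepes, 0.01% Triton X-100, pH 7.0 was preincubated 15 min at room temperature with compound. Then 40 uM arachidonic acid was added, 30 min. Hydroperoxide was read by Fe-XO absorbance ratio 573/405 nm.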
BAZ2B inh = qHTS Assay for Inhibitors of BAZ2B; Potency, µM (titrated, usually from 114 µM), without a hit: top-dose activity change, negative = inhibition, most hits filed as inhibitors; 360,000 tested, 4.4% active; AID 504333, 2011; AlphaScreen BAZ2B-H3K14Ac peptide displacement; further: on the % scale 0 is the no-effect control and ±100 the full control effect; nearly all actives have a fitted effect of over 60% in size
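Multi-concentration screen (max 110 uM) measuring displacement of acetylated histone H3 peptide from BAZ2B by AlphaScreen, using 50 nM protein, 50 nM peptide and 10 ug/mL streptavidin donor plus Ni-chelate acceptor beads.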
PLK1 PBD block = qHTS for Inhibitors of PLK1-PDB (polo-like kinase 1 - polo-box domain): Primary Screen. Serine/threonine-protein kinase PLK1 (Homo sapiens), P53350. Plk1 PBD binding of FITC phosphopeptide, fluorescence polarization. Potency, µM, inactives show max response, negative = inhibition, actives largely listed as inhibitors. 360,000 tested, 2.8% active. AID 720504, 2013; further: series mostly up to about 57 µM; on the % scale 0 is the no-effect control and ±100 the full control effect; nearly all actives have a fitted effect of over 65% in size
HP1b chromo inh = HTS for Inhibitors of HP1-beta Chromodomain Interactions with Methylated Histone Tails | Chromobox protein homolog 1 (Homo sapiens), P83916 | 390,000 tested, 0.56% active | Potency, µM (doses to about 114 µM), for inactives: at the highest dose activity change, negative = inhibition, most hits filed as inhibitors | AlphaScreen HP1-beta / biotin-H3K9me3 peptide binding; further: nearly all actives have a fitted effect of over 70% in size
Target sequence (P83916 whole entry, looked up): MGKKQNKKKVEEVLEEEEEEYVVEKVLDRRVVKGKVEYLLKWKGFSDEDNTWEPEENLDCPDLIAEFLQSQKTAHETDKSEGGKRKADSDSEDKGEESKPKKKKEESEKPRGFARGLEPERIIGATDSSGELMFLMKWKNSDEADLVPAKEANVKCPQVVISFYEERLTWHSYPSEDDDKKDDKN
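AlphaScreen: HP1-beta (50 nM) preformed 30 min with biotin-H3(1-18)K9me3 peptide (50 nM) in PBS pH 7.4, 0.01% Tween-20. Compound added for 30 min at RT, then streptavidin donor/nickel chelate acceptor beads (10 ug/mL) for 30 min.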
G9a inh = qHTS Assay for Inhibitors of Histone Lysine Methyltransferase G9a; 350,000 tested, 8.8% active; Potency, µM (top dose mostly 102 µM), for inactives: top-dose activity, negative = inhibition, hits mostly inhibitors; G9a H3K9 monomethylation, AlphaScreen, 2 h; AID 504332, 2011; Histone-lysine N-methyltransferase EHMT2 (Homo sapiens), Q96KQ7; further: on the % scale 0 is the no-effect control and ±100 the full control effect; nearly all actives have a fitted effect of over 75% in size
Target sequence (Q96KQ7 913-1193 limits assumed): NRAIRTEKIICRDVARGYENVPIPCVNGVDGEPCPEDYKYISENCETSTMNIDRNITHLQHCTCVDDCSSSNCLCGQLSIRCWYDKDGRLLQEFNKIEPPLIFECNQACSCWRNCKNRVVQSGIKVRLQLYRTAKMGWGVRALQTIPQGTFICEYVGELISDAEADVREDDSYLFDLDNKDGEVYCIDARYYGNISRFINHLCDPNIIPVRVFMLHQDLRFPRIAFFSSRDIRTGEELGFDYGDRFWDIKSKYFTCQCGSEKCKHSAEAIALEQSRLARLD
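Compounds were preincubated with 20 nM G9a for 15 min, after which biotinylated H3K9 peptide (500 nM) and SAM (20 uM) started a 2 h room-temperature reaction. Monomethylated product was quantified by antibody-based AlphaScreen chemiluminescence.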
JMJD2A Tudor = qHTS Assay for Inhibitors of JMJD2A-Tudor Domain. Lysine-specific demethylase 4A (Homo sapiens), O75164. AlphaScreen JMJD2A-Tudor / H3K4me3 peptide binding. Potency, µM (highest dose often 114 µM), inactives show top-dose activity change, negative = inhibition, usual class: inhibitors. 390,000 tested, 4.4% active. AID 504339, 2011; further: on the % scale 0 is the no-effect control and ±100 the full control effect; nearly all actives have a fitted effect of over 50% in size
Active calls of the source: *; [ ] = another dose, or the depositor's remark. Hits are enriched below; roughly 9% of the tested compounds scored in any of these assays. The call rests on the fitted dose curve; in most records, active means well fitted curve in the direction sought with a large enough effect; inconclusive means small, poorly fitted or top-dose-only effect, or another doubt; inactive means no such curve, though single readings can be large; an effect the other way counts as inactive or inconclusive. Potency means the concentration at half of the fitted maximal effect.

Results for COc1ccc(N=Nc2cc(-c3ccccc3)ccc2O)cc1 ?
12-LOX inh: 6%; BAZ2B inh: 10µM*; PLK1 PBD block: 2%; HP1b chromo inh: inconclusive; G9a inh: inconclusive; JMJD2A Tudor: 13µM*

How did CCOc1ccc(S(=O)(=O)NCCC(=O)N2CCN(c3ccc(OC)cc3)CC2)cc1 do in these assays?
12-LOX inh: inconclusive; BAZ2B inh: inconclusive; PLK1 PBD block: 21µM*; HP1b chromo inh: inconclusive; G9a inh: 45µM*; JMJD2A Tudor: inconclusive

How did CCN(CC)S(=O)(=O)c1cccc(C(=O)N2CC(O)CC2C(=O)O)c1 (configuration not stated) do in these assays?
12-LOX inh: -3%; BAZ2B inh: -8%; PLK1 PBD block: 0%; HP1b chromo inh: 34%; G9a inh: 44%[59 µM]; JMJD2A Tudor: -6%

What do the screens show for `COc1ccc(NCC(=O)N/N=C/c2c(C)nn(Cc3ccccc3)c2Cl)cc1`?
12-LOX inh: -17%; BAZ2B inh: 45µM*; PLK1 PBD block: -6%; HP1b chromo inh: -28%; G9a inh: inconclusive; JMJD2A Tudor: inconclusive

What do the screens show for `c1csc(-c2nc3ccccc3s2)c1`?
12-LOX inh: inconclusive; BAZ2B inh: 45%; PLK1 PBD block: inconclusive; HP1b chromo inh: 29%; G9a inh: 20µM*; JMJD2A Tudor: 9%

Results for CSc1ccc(-c2ccco2)nn1 ?
12-LOX inh: -28%; BAZ2B inh: -22%; PLK1 PBD block: -9%; HP1b chromo inh: 32%; G9a inh: 32µM*; JMJD2A Tudor: -3%

Results for COc1cc([N+](=O)[O-])ccc1N1C(=O)C2C3C=CC(C4CC34)C2C1=O (configuration not stated) ?
12-LOX inh: -9%; BAZ2B inh: -27%; PLK1 PBD block: -23%; HP1b chromo inh: 20%; G9a inh: 40µM*; JMJD2A Tudor: -12%[57.1 µM]

What do the screens show for `Cn1nc(C(=O)Nc2nc3ccccc3[nH]2)ccc1=O`?
12-LOX inh: -14%; BAZ2B inh: inconclusive; PLK1 PBD block: -12%; HP1b chromo inh: 19%; G9a inh: 32µM*; JMJD2A Tudor: -35%

What do the screens show for `O=C(c1cc(-c2ccccc2)on1)N1CCSCC1`?
12-LOX inh: 21%

How did COc1ccccc1-n1c2c(cc(C(=O)N3CCC(C)CC3)c1=O)C(=O)CC(C)(C)C2 do in these assays?
12-LOX inh: 251%; BAZ2B inh: -3%; PLK1 PBD block: -2%; HP1b chromo inh: 46%; G9a inh: -37%; JMJD2A Tudor: -6%

Results for O=C(Nc1nnc(-c2ccccc2)s1)c1ccc(Cl)c(S(=O)(=O)N2CCOCC2)c1 ?
BAZ2B inh: 9%; G9a inh: -28%

What do the screens show for `COc1ccc(NC(=O)c2c(NCc3cccs3)sc3c2CCC(C)C3)c(OC)c1` (configuration not stated)?
12-LOX inh: inconclusive; BAZ2B inh: inconclusive; HP1b chromo inh: -13%; G9a inh: inconclusive; JMJD2A Tudor: inconclusive

Results for Cc1cc(N2C(=O)C(O)=C(C(=O)c3ccco3)C2c2cccc(O)c2)no1 (configuration not stated) ?
12-LOX inh: inconclusive; BAZ2B inh: inconclusive; PLK1 PBD block: inconclusive; HP1b chromo inh: 39%; G9a inh: inconclusive; JMJD2A Tudor: -24%

Results for N=c1sccn1CC(=O)N1N=C(c2ccc(Cl)cc2)CC1c1ccco1 (configuration not stated) ?
12-LOX inh: -20%; BAZ2B inh: 79µM*; PLK1 PBD block: -13%; HP1b chromo inh: -21%; G9a inh: -40%; JMJD2A Tudor: -21%

Results for c1ccc(CN2CCC(N3CCN(Cc4ccc5c(c4)OCO5)CC3)CC2)cc1 ?
12-LOX inh: -10%; BAZ2B inh: 1%; PLK1 PBD block: 6%; HP1b chromo inh: 10%; G9a inh: -9%[59 µM]; JMJD2A Tudor: -2%

Results for Cc1ccc(C(NC(=O)N2CCN(C)CC2)C(Cl)Cl)cc1F (configuration not stated) ?
12-LOX inh: -4%; BAZ2B inh: -16%; PLK1 PBD block: -15%; HP1b chromo inh: 28%; G9a inh: inconclusive; JMJD2A Tudor: -14%

How did Cn1cnc2cc(NCc3ccccc3Cl)ccc21 do in these assays?
12-LOX inh: 0%; BAZ2B inh: -31%; PLK1 PBD block: 0%; HP1b chromo inh: -7%; G9a inh: 50µM*; JMJD2A Tudor: inconclusive
